From PubChem
TDP1 cell noCPT: qHTS for Inhibitors of human tyrosyl-DNA phosphodiesterase 1 (TDP1): qHTS in cells in absence of CPT | DT40 Tdp1-/- hTDP1 cells, no CPT, ATP luminescence, 48 h | Potency, µM (titrated, usually from 46.2 µM), most hits filed as inhibitors | 420,000 compounds, 15% hits | AID 686978, 2013; further: nearly all actives have a fitted effect of over 55% in size
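Camptothecin absent (DMSO only). Human TDP1-complemented DT40 knockout cells, 400 cells/well, 37 °C for minimum 48 hr; ATP measured via CellTiter-Glo, 30 min dark incubation, luminescence.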
IL-1B inflam inh: qHTS for Inhibitors of Inflammasome Signaling: IL-1-beta AlphaLISA Primary Screen; activity change, % at 57.5 µM; 360,000 compounds, 4.7% hits; THP-1 LPS/ATP IL-1B secretion, AlphaLISA, 16 h; active compounds read low; in the data active means activity change below about -50%; inconclusive means mostly about -30% to -49%
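THP-1 cells pretreated 1 hr with compounds (up to 57.5 uM final), then stimulated with LPS (250 ng/mL final) plus ATP (1.25 mM final); secreted IL-1B measured by AlphaLISA after 16 hr, decreased signal indicating inhibition.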
VP16 counter: VP16 counterscreen qHTS for inhibitors of ROR gamma transcriptional activity; Drosophila S2 Gal4-VP16 UAS-luciferase, luminescence, 20 h; Potency, µM (highest dose often 53.6 µM), actives largely listed as inhibitors; 310,000 compounds, 3.5% hits;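 further: Gal4-VP16 expression switched on by copper sulfate through the metallothionein promoter; nearly all actives have a fitted effect of over 50% in size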
LDHA block: qHTS assay for inhibitors of human lactate dehydrogenase; 480,000 compounds, 0.15% hits; AID 1347041, 2019; activity change, % (values are at about 110 or 230 µM); purified LDHA, NADH/diaphorase-resazurin fluorescence; active compounds read low; L-lactate dehydrogenase A chain (Homo sapiens), P00338; in the data active means activity change below about -30%; inconclusive means mostly about -25% to -30%
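LDH5 2 nM; NADH 0.06 mM, pyruvate 0.2 mM; 200 mM Tris pH 7.4, EDTA, Tween-20; 5 min RT. Detection: diaphorase 0.133 mg/mL + resazurin 37 µM, fluorescence ex540/em590 at 0 and 20 min; normalized to enzyme-free and DMSO wells.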
TDP1 cell CPT: qHTS for Inhibitors of human tyrosyl-DNA phosphodiesterase 1 (TDP1): qHTS in cells in presence of CPT | chicken DT40 Tdp1-/-;hTDP1 cells + 20 nM CPT, ATP luminescence, 48 h | Potency, µM (top dose mostly 46.2 µM), usual class: inhibitors | 420,000 compounds, 12% hits; further: nearly all actives have a fitted effect of over 55% in size
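Chicken DT40 Tdp1-/- cells complemented with human TDP1, 400 cells/well, exposed to compounds plus 20 nM camptothecin for at least 48 h at 37 C; viability read as ATP content by CellTiter-Glo luminescence.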
RORg inh: qHTS for inhibitors of ROR gamma transcriptional activity | Nuclear receptor ROR-gamma (Mus musculus), P51450 | Drosophila S2 Gal4-RORgamma UAS-luciferase reporter, 20 h | Potency, µM (highest dose often 53.6 µM), usual class: inhibitors | 310,000 compounds, 5.4% hits | AID 2551, 2010; further: nearly all actives have a fitted effect of over 60% in size
Target sequence (P51450 whole entry, looked up, the tested form may be a part): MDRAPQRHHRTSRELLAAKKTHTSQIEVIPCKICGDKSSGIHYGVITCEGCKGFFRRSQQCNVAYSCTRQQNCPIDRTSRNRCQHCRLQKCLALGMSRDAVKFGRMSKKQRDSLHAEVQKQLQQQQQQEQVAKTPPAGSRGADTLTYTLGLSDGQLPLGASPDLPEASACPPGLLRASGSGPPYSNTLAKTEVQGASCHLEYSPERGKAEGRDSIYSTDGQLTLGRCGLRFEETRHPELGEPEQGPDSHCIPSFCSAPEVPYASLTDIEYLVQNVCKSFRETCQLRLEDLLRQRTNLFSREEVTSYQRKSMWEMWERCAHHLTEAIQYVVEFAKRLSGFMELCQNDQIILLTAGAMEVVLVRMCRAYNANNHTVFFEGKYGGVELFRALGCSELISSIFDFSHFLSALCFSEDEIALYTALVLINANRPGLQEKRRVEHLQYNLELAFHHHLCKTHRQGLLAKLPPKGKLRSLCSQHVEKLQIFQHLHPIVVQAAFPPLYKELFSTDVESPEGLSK
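Read-out: Photinus luciferase luminescence; inhibitors lower reporter signal. Insect Schneider cells with Gal4-ROR gamma fusion under metallothionein promoter, UAS reporter; 700 uM final copper sulfate induction, 20 hr, ambient temperature.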
A number is an active result; i = inactive; ? = inconclusive; nt = no result given; ! = not active in a repeat; [ ] = remark or other dose. Most compounds without a hit are left out; they make up all but 18% or so of the library. Unless noted, the call rests on the fitted dose curve; in most records, active means well fitted curve in the direction sought with a large enough effect; inconclusive means small, poorly fitted or top-dose-only effect, or another doubt; inactive means no such curve, though single readings can be large; an effect the other way counts as inactive or inconclusive.

SMILES | TDP1 cell noCPT | IL-1B inflam inh | VP16 counter | LDHA block | TDP1 cell CPT | RORg inh
CCOc1cc(NC(=S)NCC(C)C)c(OCC)cc1NC(=O)c1cccs1 | ? | i | 8.91µM | i | ? | 3.98µM
O=C(COc1ccc(Br)cc1Br)NC(=S)N1CCCc2ccccc21 | i | i | i | i | i | i
Cc1ccc(-n2ncc3c2CCCC3NC(=O)c2ocnc2C)cc1C (stereo not drawn) | 7.3µM | i | 7.1µM | i | 10µM | i
CCN(CC)C(=O)[C@H]1CC(CC(=O)NC/C=C(\C)CCC=C(C)C)C(=O)N2CCc3c([nH]c4ccc(OC)cc34)[C@]12C (stereo partly drawn) | ? | -78 | nt | i | ? | nt
CCOc1cccc(CN2CCCC(N3CCc4ccccc4C3)C2)c1O (stereo not drawn) | ? | i | i | i | i | i
COc1cc2[nH]c(=O)n(Cc3ccc(C(=O)N4CCN(c5cc(Cl)ccc5C)CC4)cc3)c(=O)c2cc1OC | 5.2µM | nt | nt | i | 2.3µM | nt
Fc1ccc(-c2nc3ccccc3c3nc4ccccc4n23)cc1 | ? | i | i | i | ? | ?
Oc1ccc(/C=N/N(c2ccccc2)c2ccccc2)cc1O | ? | i | i | i | 10µM | ?
COc1ccc(-c2csc(NC(=O)c3ccccc3NS(=O)(=O)c3ccc(C)cc3)n2)cc1 | 15µM | i | ? | i | ? | i[10 µM]
Cc1nc2ccccc2nc1OCc1cccc(Cl)c1 | 14.6µM | i | i | i | ? | i
CCCc1cc(=O)[nH]c(Nc2ccc(Cl)cc2)n1 | 16.4µM | -76.1 | i | i | ? | i
Cc1ccccc1COc1ccc(C=O)cc1 | nt | nt | nt | i | nt | nt
O=C(NCCc1c[nH]c2ccc(Cl)cc12)c1c(F)cccc1F | nt | nt | nt | i | nt | nt
O=C(Oc1c(-c2ccccc2)oc2ccccc2c1=O)c1ccccc1 | 10µM | i | ? | i | ? | ?
O=C(NCc1ccc(O)cc1)c1cnc2ccccc2n1 | nt | nt | nt | i | nt | nt
C=CC[N+]1(CC#CCOC(c2ccccc2)c2ccccc2)CCCCC1 | nt | nt | nt | i | nt | nt
CCC(C)NC(=O)c1cnn2c1NC(c1cccs1)CC2C(F)(F)F (stereo not drawn) | i | i | i | i | i | i
CCc1nnc2c3ccccc3nc(Nc3ccc(C(C)=O)cc3)n12 | 7.3µM | nt | nt | i | ? | nt
CCOc1ccc(S(=O)(=O)Nc2cc(C(=O)N(C)CC(=O)NC)ccc2N2CCNCC2)cc1 | nt | nt | nt | i | nt | nt
OCCCNc1ncnc2c1ncn2[C@H]1CN(Cc2ccncc2)C[C@@H](CO)O1 | i | i | nt | i | i | nt
COc1ccc2sc(C)cc(=O)c2c1 | i | i | nt | i | i | nt
Cc1ccc(Cn2c(=O)n(CC3CCC(C(=O)N4CCC(C)CC4)CC3)c(=O)c3sccc32)cc1 (stereo not drawn) | ? | nt | nt | i | ? | nt
Cc1nn2c(COc3ccc(NC(=O)C(C)C)cc3)nnc2c2ccccc12 | ? | i | i | i | ? | i
CCCc1nnc2sc(-c3ccc(CNC(=O)c4ccccc4C)cc3)nn12 | nt | nt | nt | i | nt | nt
O=C(CO/N=C/c1ccc(Cl)cc1Cl)NNC(=O)c1ccc(Cl)cc1Cl | i | i | ? | i | i | 0.089µM
SMILES | TDP1 cell noCPT | IL-1B inflam inh | VP16 counter | LDHA block | TDP1 cell CPT | RORg inh
Cc1ccc(C)c2c1sc(=NC(=O)CN1C(=O)CCC1=O)n2C | 21µM | i | i | i | ? | i
Cc1ccc(CCNC(=O)c2ccc(CS(=O)(=O)Cc3ccccc3F)o2)cc1 | 16µM | i | i | i | ? | ?
CC(=O)c1cccc(NC(=O)Nc2ccc3c(c2)CCC3)c1 | i | i | 7.9µM | i | i | 7.1µM
COc1ccc(C(=O)c2ccc(N3CCOCC3)cc2)c(OC)c1 | ? | i | i | i | ? | i
CCN1/C(=C2/SC(=S)N(NC(C)=O)C2=O)Sc2ccc(OC)cc21 | ? | i | i | i | ? | i
CCOc1ccccc1NC(=O)Nc1cc(C)c2nc(NC(C)=O)sc2c1 | nt | nt | nt | i | nt | nt
CCCOc1ccc(C(=O)NNC(=S)NC(=O)c2cc(-c3ccccc3)nc3ccccc23)cc1 | ? | i | i | i | ? | 7.1µM
O=C(NCCCO)c1cc2c([nH]c3ccccc32)c(-c2ccccc2)n1 | 13µM | -88 | i | i | 15µM | i
Cc1ccccc1-c1nnc2c3ccccc3c(C)nn12 | ? | i | i | i | i | i
N=C(N)SCCc1ccc(OCc2ccc([N+](=O)[O-])cc2)cc1 | ? | nt | i | nt | 8.41µM | i
O=C(CSc1ncnc2ccccc12)Nc1c(Cl)cccc1Cl | nt | nt | nt | i | nt | nt
CCN(CC)C(=O)c1sc2c(c1C)c(=O)n(-c1ccc(OC)cc1OC)c(=O)n2Cc1cc(C)ccc1C | ? | nt | nt | i | ? | nt
COc1ccc(C2Nc3ccccc3C(=O)N2Cc2ccco2)cc1COc1ccc(NC(C)=O)cc1 (stereo not drawn) | 11µM | i | i[0.365 µM] | i | ? | i
O=S(=O)(c1ccc(Br)s1)N1CCOc2ccc(COCc3ccccc3)cc2C1 | nt | nt | nt | i | nt | nt
O=C(CSc1ncc(-c2cccc(Br)c2)o1)NC1CCCCC1 | nt | nt | nt | i | nt | nt
Cc1ccc(NC(=O)c2nc[nH]c2C(=O)N[C@@H](C)C(=O)OC(C)(C)C)cc1 | ? | i | ? | i | ? | 6.31µM
Cn1cc(C(=O)N/N=C/c2c(O)ccc3ccccc23)ccc1=O | 3.7µM | i | i | i | 5.2µM | i
CCCn1c(=N)n(CC(=O)O)c2ccccc21 | i | i | nt | i | i | nt
COc1ccc(N2CCN(CCCNC(=O)c3ccc4nc(CCc5ccccc5)oc4c3)CC2)cc1 | 16µM | nt | nt | i | 15µM | nt
CC(=O)N(C1=C(N2CCOCC2)C(=O)c2ccccc2C1=O)c1ccc(C(=O)O)cc1 | ? | i | 11.2µM | i | ? | ?
O=C(NNC(=S)NC(=O)c1sc2ccccc2c1Cl)c1ccc(Cl)cc1 | ? | i | 12.6µM | i | 18.4µM | 5.01µM
Cc1ccc(S(=O)(=O)N2CCCCC2)cc1NC(=O)COC(=O)Cc1cccc2ccccc12 | ? | i | i | i | i | ?
Cc1ccc(S(=O)(=O)Nc2ccc(-c3nc4cc(NS(=O)(=O)c5ccc(C)cc5)ccc4o3)cc2)cc1 | nt | nt | ? | nt | nt | i
CNC(=O)C1CCC(Cn2c(=O)c3sccc3n(CC(=O)Nc3cc(C)cc(C)c3)c2=O)CC1 (stereo not drawn) | 10.3µM | nt | nt | i | ? | nt
CCCCC1CCC(C(=O)N2CC(=O)Nc3ccc(C)cc3C2c2ccc(F)cc2)CC1 (stereo not drawn) | ? | nt | nt | i | 9.2µM | nt
